Source: PubChem BioAssay
Hedgehog inh = Sonic Hedgehog pathway inhibition. 2.1% of 22,000 active. AID 2313. Shh-LIGHT2 Gli-luciferase reporter, 30 h. inhibition, % (test concentration not listed);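 active means mean inhibition across valid replicates above about 65%, limit read from the data; inconclusive means mean under the limit, yet half or more replicates past it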;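 further: pathway switched on by Shh-conditioned medium diluted 1 in 25 in low serum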
MITF inhib = blocks MITF activity. inhibition, % (test concentration not listed). 0.28% of 37,000 active. TRPM1 promoter luciferase, luminescence, 24 h; in the data active means inhibition above about 85%; inconclusive means no clear call, values can overlap the other calls; inactive means below about 68%;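 further: human melanocyte line stably carrying TRPM1 promoter luciferase reporter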
NOMO-1 viab = STK33 inhibitor candidate reducing NOMO-1 cell viability; AID 2330; 7.5% of 37,000 active; inhibition, % (test concentration not listed); NOMO-1 AML viability, CellTiter-Glo luminescence, 72 h; in the data active means inhibition above about 80%; inconclusive means no clear call, values can overlap the other calls
* = called active by the depositor. Compounds with a hit are over-represented: about 8.1% of the library has one in this group of screens.

`C[C@H](CO)N1C[C@H](C)[C@H](CN(C)Cc2ccc(C(=O)Nc3ccccc3N)cc2)Oc2ccc(NC(=O)Nc3ccccc3)cc2C1=O` gave MITF inhib -35 and NOMO-1 viab inconclusive.
Screening O=C(CSC1CC(=O)N(c2ccc(Cl)cc2)C1=O)Nc1ccc(Cl)cc1 (centres undefined) returned MITF inhib -7 and NOMO-1 viab -7.
`C[C@@H]1C[C@H]2[C@@H]3CCC4=CC(=O)C=C[C@]4(C)[C@@]3(F)[C@@H](O)C[C@]2(C)[C@@]1(O)C(=O)CO` gave Hedgehog inh 18, MITF inhib -32 and NOMO-1 viab 5.
C[C@@H]1CN([C@@H](C)CO)C(=O)c2cccc(NC(=O)CCCCCC(=O)Nc3ccccc3N)c2O[C@@H]1CN(C)Cc1ccc(Cl)c(Cl)c1 was read as MITF inhib 39 and NOMO-1 viab 126*.
Screening CCOC(=O)C1CCCN(Cc2nc(N)nc(Nc3ccccc3)n2)C1 (centres undefined) returned MITF inhib 6 and NOMO-1 viab 113*.
Screening C[C@@H]1CN([C@@H](C)CO)C(=O)c2cc(NC(=O)c3ccncc3)ccc2O[C@@H]1CN(C)Cc1ccc(C(=O)Nc2ccccc2N)cc1 returned MITF inhib -19 and NOMO-1 viab inconclusive.
`Cc1ccc(S(=O)(=O)Nc2ccc3c(c2)CC(=O)N([C@@H](C)CO)C[C@@H](C)[C@@H](CN(C)C)O3)cc1` gave Hedgehog inh 24, MITF inhib -8 and NOMO-1 viab -10.
Screening COc1cccc(NC(=O)Cn2cc(C(=O)C(C)(C)C)c3ccccc32)c1 returned MITF inhib 37 and NOMO-1 viab 16.
Screening CC(=O)Nc1ccccc1NC(=O)Cc1ccccc1[N+](=O)[O-] returned MITF inhib 39 and NOMO-1 viab 1.
`C[C@@H]1CN([C@H](C)CO)C(=O)Cc2cc(NC(=O)Nc3ccc(F)cc3)ccc2O[C@H]1CN(C)Cc1ccc(C(F)(F)F)cc1` gave Hedgehog inh -18, MITF inhib 23 and NOMO-1 viab 116*.
C[C@H](CO)N1C[C@H](C)[C@H](CN(C)Cc2ccc3c(c2)OCO3)Oc2ccc(NS(=O)(=O)c3ccc(F)cc3)cc2C1=O was read as Hedgehog inh 22, MITF inhib -1 and NOMO-1 viab 112*.
For CCCn1nnc(NC(=O)COc2ccc(C)cc2)n1 the results were MITF inhib -18 and NOMO-1 viab 14.
For O=C(CC1(O)C(=O)N(Cc2ccc(Cl)cc2)c2ccc(Cl)cc21)c1ccco1 (centres undefined) the results were MITF inhib 25 and NOMO-1 viab 114*.
Screening C[C@@H]1CN([C@@H](C)CO)C(=O)c2cc(NC(=O)Nc3ccc4c(c3)OCO4)ccc2O[C@@H]1CN(C)Cc1ccc(C(=O)Nc2ccccc2N)cc1 returned MITF inhib 3 and NOMO-1 viab 108*.
For COc1ccc(S(=O)(=O)Nc2ccc3c(c2)CC(=O)N([C@@H](C)CO)C[C@H](C)[C@@H](CN(C)Cc2ccc(Cl)c(Cl)c2)O3)cc1 the results were Hedgehog inh 65, MITF inhib 4 and NOMO-1 viab 88*.
For NC(=O)c1ccc(N2CCN(C(c3ccccc3)c3ccccc3)CC2)nc1 the results were Hedgehog inh 37, MITF inhib -19 and NOMO-1 viab 109*.
C[C@@H]1CN([C@H](C)CO)C(=O)c2cc(NC(=O)Nc3ccc4c(c3)OCO4)ccc2O[C@H]1CN(C)C(=O)Nc1ccc(F)cc1 was read as Hedgehog inh -6, MITF inhib -3 and NOMO-1 viab 13.
`Cc1ccc(-n2c(SCC(=O)NCC3CCCO3)nc3sc(C)c(C)c3c2=O)cc1C` (centres undefined) gave MITF inhib 7 and NOMO-1 viab 1.
For C[C@H]1CN([C@@H](C)CO)C(=O)Cc2cc(NC(=O)Nc3ccccc3)ccc2O[C@H]1CN(C)Cc1ccc(C(F)(F)F)cc1 the results were Hedgehog inh -42, MITF inhib 29 and NOMO-1 viab 127*.
Screening C[C@@H]1CCCCO[C@H](CN(C)Cc2ccc3c(c2)OCO3)[C@@H](C)CN([C@H](C)CO)C(=O)c2cc(NC(=O)Nc3ccc(F)cc3)ccc2O1 returned Hedgehog inh -4, MITF inhib -1 and NOMO-1 viab 70.
For C[C@H](CO)N1C[C@H](C)[C@H](CN(C)Cc2ccc3c(c2)OCO3)Oc2ccc(NC(=O)Nc3ccc4c(c3)OCO4)cc2CC1=O the results were Hedgehog inh -29, MITF inhib -4 and NOMO-1 viab 40.
For CCn1c(SCC(=O)O)nnc1-c1c[nH]c2ccccc12 the results were MITF inhib -18 and NOMO-1 viab 8.
For Cc1ccc(-c2nc3cc(NC(=O)COc4ccccc4Cl)ccc3o2)c(C)c1 the results were MITF inhib -69 and NOMO-1 viab 68.
For O=C(Nc1ccccc1-c1nc2ccccc2s1)c1ccc(-c2ccccc2[N+](=O)[O-])o1 the results were MITF inhib 20 and NOMO-1 viab 36.
Screening Cc1ccc(S(=O)(=O)N(C)C[C@@H]2Oc3c(NC(=O)C4CCCCC4)cccc3C(=O)N([C@@H](C)CO)C[C@@H]2C)cc1 returned Hedgehog inh 104*, MITF inhib 7 and NOMO-1 viab 8.
`Cc1c(Br)c([N+](=O)[O-])nn1CC(=O)Nc1ccc(C#N)cc1` gave MITF inhib 8 and NOMO-1 viab 52.
For Cc1ccc(S(=O)(=O)Nc2ccc3c(c2)C(=O)N([C@H](C)CO)C[C@H](C)[C@H](CN(C)C(=O)Nc2ccc(C(F)(F)F)cc2)O3)cc1 the results were MITF inhib 13 and NOMO-1 viab 40.
